# In PubChem BioAssay AID2130 (The Scripps Research Institute Molecular Screening Center, 2009):
# Among all 320,000 compounds or so, about 1,700 (0.53%) were called active.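 Rule for the calls: active = inhibition above the campaign mean of all compounds plus 3 SD (cut at about 26% in these data); inactive = the rest.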 Shown is part of a subset that was picked to be rich in actives.
# Target: Protein phosphatase methylesterase 1 (Homo sapiens) (UniProt Q9Y570)
# Test: human PME-1 methylesterase blockers – biochemical, fluorescence polarization, FP-Rh probe, HTS, primary screen (AID 2130);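 note: competitive labeling of PME-1 active site by serine hydrolase directed probe; 0% = PME-1 with DMSO and 100% = wells lacking PME-1 enzyme; inhibitors block probe labeling so polarization falls and inhibition rises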
# Conditions: recombinant PME-1, FP-Rh probe fluorescence polarization; at 5.9 µM; stronger effect = higher value
# Sequence of Protein phosphatase methylesterase 1 (Homo sapiens) (Q9Y570 whole entry, looked up): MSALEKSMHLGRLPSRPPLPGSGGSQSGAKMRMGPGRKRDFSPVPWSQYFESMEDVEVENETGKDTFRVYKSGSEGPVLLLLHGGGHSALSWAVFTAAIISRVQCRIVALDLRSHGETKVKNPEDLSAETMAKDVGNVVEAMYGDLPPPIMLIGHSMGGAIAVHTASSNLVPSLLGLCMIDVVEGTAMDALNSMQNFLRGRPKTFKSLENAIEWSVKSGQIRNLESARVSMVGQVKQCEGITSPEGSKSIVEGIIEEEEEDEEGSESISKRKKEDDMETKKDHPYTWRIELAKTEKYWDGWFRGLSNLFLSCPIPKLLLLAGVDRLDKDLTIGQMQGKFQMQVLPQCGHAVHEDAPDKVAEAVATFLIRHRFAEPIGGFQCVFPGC
row,Structure (SMILES),inhibition
1,Nc1nonc1-n1nnc(C(=O)N/N=C/C2CCCCC2)c1-c1ccccc1,2.24% (inactive)
2,COc1ccc(F)cc1C(=O)COC(=O)c1n[nH]c(=O)c2ccccc12,2.97% (inactive)
3,Cc1cc(=O)oc2cc(NC(=O)C3CC(=O)N(Cc4ccccc4)C3)ccc12 (stereo not drawn),7.03% (inactive)
4,CCC(C(=O)NC1CCCC1)N(C(=O)Cn1nnc(-c2ccc(C)o2)n1)c1ccc(OC)c(OC)c1 (stereo not drawn),2.08% (inactive)
5,O=C(Oc1cccc(N2C(=O)C3C4c5ccccc5C(c5ccccc54)C3C2=O)c1)c1ccco1 (stereo not drawn),2.64% (inactive)
6,Cc1ccc(-n2c(SCC(=O)N3CCC(C(=O)O)CC3)nc3ccccc3c2=O)cc1C,5.62% (inactive)
7,Cc1nc(N=C(N)N)nc2c(C)cccc12,-4.31% (inactive)
8,O=C(N/N=C/c1cccnc1)c1cc2ccccc2cc1O,12.5% (inactive)
9,CC[N+](C)(CC)CCC[n+]1c(-c2ccccc2)c2cc(N)ccc2c2ccc(N)cc21,54.4% (active)
10,COc1ccc2nc(NC(=O)c3ccc(Br)s3)sc2c1,-12.8% (inactive)
11,O=C(Nc1ccccc1C(=O)N1CCOCC1)c1ccc(Cl)cc1,-4.46% (inactive)
12,COC(=O)c1ccc(CN2C(=O)NC(c3ccccc3)(c3ccccc3)C2=O)o1,0.13% (inactive)
13,N#C/C(=C/c1ccc(N2CCCCC2)o1)C(=O)NCCc1c[nH]c2ccccc12,31.4% (active)
14,Cc1nc(NC(=O)c2cccc(Cl)c2)sc1-c1csc(Nc2cccc(Cl)c2)n1,32.1% (active)
15,O=S(=O)(NCCc1ccc(Cl)cc1)c1cccs1,6.08% (inactive)
16,COc1ccc(Cn2nnc3c(=O)[nH]c(C4CCN(C(=O)c5ccccc5Cl)CC4)nc32)cc1,10.2% (inactive)
17,FC(F)(F)c1nc(-c2ccccc2)ncc1-c1nnnn1-c1ccccc1,-1.36% (inactive)
18,CCc1noc(C)c1C(=O)Nc1nc2ccc(OC)cc2s1,2.67% (inactive)
19,CC(=O)c1c(C)n(-c2ccc(C)cc2)c2ccc(O)cc12,-0.87% (inactive)
20,CN=C1C=C/C(=N/N=c2\ccn(O)cc2C)C=C1C,-11% (inactive)

row,Structure (SMILES),inhibition
1,N#Cc1c(C(F)(F)F)cc(-c2cccs2)nc1N1CCCCC1,2.44% (inactive)
2,CCCCN1C(N)=NC[C@@H]1CC1CCCCC1,-2.94% (inactive)
3,CCCCCCC(=O)Nc1nc(C)c(-c2csc(Nc3cccc(OC)c3)n2)s1,16.8% (inactive)
4,CCOc1ccc2nc(Nc3nc4ccc(NC(C)=O)cc4s3)sc2c1,50.7% (active)
5,COC(=O)COc1cccc2c(=O)n(CC(=O)NCc3ccccc3)ccc12,-7.45% (inactive)
6,O=C(NNc1c2ccccc2nc2ccccc12)c1cc2ccccc2cc1O,76.5% (active)
7,O=C(Nc1ccc(C(F)(F)F)cc1)c1cccc(-n2cnnn2)c1,-9.13% (inactive)
8,CC(=O)Nc1cccc(Nc2nc(-c3cccs3)nc3ccccc23)c1,-31.9% (inactive)
9,CC(=O)N/C(=C/c1ccc(Cl)cc1)C(=O)NCCc1c[nH]c2ccccc12,1.47% (inactive)
10,Cc1ccc(Cl)c(OCC(=O)N2CCc3ccccc3C2)c1,2.04% (inactive)
11,COc1cccc(NC(=O)Nc2nnc(N3CCCCC3C)s2)c1 (stereo not drawn),43.8% (active)
12,COC(=O)C1=C(C)NC(=S)NC1c1ccc(OCC(=O)N2CC(C)OC(C)C2)c(OC)c1 (stereo not drawn),4.05% (inactive)
13,CCOC(=O)C1(Cc2ccccc2C(F)(F)F)CCN(C(=O)c2cc(C)n(C)n2)CC1,-3.56% (inactive)
14,CC(C)c1c(C(=O)N/N=C/c2ccccc2C(=O)O)nnn1-c1nonc1N,3.05% (inactive)
15,CC1C(c2ccccc2)=[N+]([O-])C2(CCCC2)N1O (stereo not drawn),-10.2% (inactive)
16,COc1cc(/C=N\Nc2nc(-c3cccs3)c(NC(C)=O)s2)ccc1O,7.62% (inactive)
17,Oc1ccc(N=Cc2c(O)ccc3ccccc23)cc1,52.4% (active)
18,CCCCCN(C(=O)CCC(=O)OCCOc1ccc(OC)cc1)c1c(N)n(CCCC)c(=O)[nH]c1=O,-1.09% (inactive)
19,CC(=O)Nc1ccc(S(=O)(=O)N2CCC(C(=O)N[C@@H](Cc3ccccc3)C(=O)O)CC2)cc1,-6.81% (inactive)
20,CCOC(=O)c1nc(Nc2ccc(C(=O)OC)cc2)c2ccccc2n1,-3.8% (inactive)

row,Structure (SMILES),inhibition
1,CCCCCCC(=O)Nc1nc(C)c(-c2csc(Nc3cc(Cl)ccc3OC)n2)s1,13.6% (inactive)
2,O=C(CN1C(=O)NC2(CCCCC2)C1=O)NCCc1c[nH]c2ccccc12,1.73% (inactive)
3,COc1ccccc1-c1sc2ccccc2c1-c1ccc(Br)nc1,-9.82% (inactive)
4,Cc1cccc(-c2nc(Nc3ccc(O)cc3)c3ccccc3n2)c1,30.6% (active)
5,CCOC(=O)c1c(C)oc2ccc(OCC(=O)N(CC)CC)cc12,-5.01% (inactive)
6,Cc1ccccc1CCN(CC(=O)NC1CCCCC1)C(=O)c1csnn1,3.53% (inactive)
7,COc1ccc(/C=N/Nc2nc3ccccc3o2)cc1OC,23.1% (inactive)
8,CCOC(=O)C1Sc2[nH]c(=O)sc2C(c2ccc(Cl)cc2)C1C(=O)OCC (stereo not drawn),9.44% (inactive)
9,COc1cccc(NC(=O)NCCN2CCCCC2)c1,0.47% (inactive)
10,COc1cc(/C=N/Nc2nc3ccccc3s2)ccc1O,45.3% (active)
11,CC(C)(C)OC(=O)NNc1c2ccccc2nc2ccccc12,17.6% (inactive)
12,COc1cccc(N2CCN(CC(=O)Nc3ccnn3C3CCCC3)CC2)c1,0.47% (inactive)
13,COc1ccc(CN(C(=O)CSc2nnc(-c3ccc(OC)c(OC)c3)o2)c2ccc(F)cc2)cc1,-0.21% (inactive)
14,Oc1ccc(N=Cc2sc3ccccc3c2Cl)cc1,14.5% (inactive)
15,Clc1ccc(Nc2nc(-c3cccs3)cs2)nc1,14.9% (inactive)
16,O=c1[nH]c2cccnc2n1-c1ccc([N+](=O)[O-])cc1,5.31% (inactive)
17,CCc1ccc(NC(=O)CN2C(=O)COc3ccc(S(=O)(=O)N4CCCC4)cc32)cc1,-0.43% (inactive)
18,FC(F)(F)c1nc2ccccc2nc1N/N=C/c1ccc(Cl)cc1,2.4% (inactive)
